Screening data (PubChem BioAssay)
KLK7 zymogen act = proKLK7 zymogen activators, primary screen, biochemical, fluorescence intensity; Kallikrein-7 (Homo sapiens), P49862; purified proKLK7, EDANS-DABCYL substrate fluorescence; 100% is mature enzyme control, 0% vehicle; activation, % at 7 µM; actives 0.9% (n = 370,000); AID 652039, 2013;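 active = activation above the mean of all tested compounds plus 3 SD, computed per campaign excluding outliers beyond control limits, cut at about 13% in these data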
UHRF1 binding = UHRF1 methylated DNA binding inhibitors, primary screen, counter-screen for MBD2 inhibitor project, biochemical, TR-FRET, human UHRF1, single concentration; E3 ubiquitin-protein ligase UHRF1 (Homo sapiens), Q96T88; UHRF1 binding to methylated oligo; inhibition, % at 4.4 µM; actives 0.75% (n = 370,000); in the data active = inhibition above about 21%;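 note: UHRF1 SRA domain binding a hemimethylated CpG hairpin DNA probe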
Rin1-Abl PPI inh = inhibitors of Rin1-Abl protein binding, primary screen, biochemical, TR-FRET | Tyrosine-protein kinase ABL1 (Homo sapiens) + Ras and Rab interactor 1 (Homo sapiens), … | inhibition, % at 7.35 µM | actives 0.4% (n = 360,000) | AID 588664, 2011; in the data active = inhibition above about 5%, passing the limit was not always enough
LEDGF integ inh = blockers of LEDGF/p75-dependent integrase strand transfer – biochemical, TR-FRET, high throughput, primary screen | AID 743269, 2014 | TR-FRET IN-LEDGF/p75 DNA integration, Eu/Cy5 | inhibition, % at 3.7 µM | HIV-1 integrase (with human LEDGF/p75) | actives 0.64% (n = 370,000);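 active = inhibition above the screen-wide mean plus 3 SD, cut at about 13% in these data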;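 note: signal is the Cy5 over europium emission ratio at 671 and 618 nm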
Neddylation inh = inhibitors of cullin neddylation, primary screen, biochemical, TR-FRET, uHTS, NAE and Ubc12. calls only at 25 µM. NEDD8-conjugating enzyme Ubc12 (Homo sapiens) + NEDD8-activating enzyme E1 regulatory …. actives 0.58% (n = 360,000). AID 651699, 2012; in the data active = inhibition above about 36%
MBD2 inh = inhibitors of MBD2 binding to methylated DNA, primary screen, biochemical, TR-FRET, DNA-binding domain, human | actives 0.31% (n = 370,000) | inhibition, % at 4.4 µM | MBD2 binding to methylated oligonucleotide | Methyl-CpG-binding domain protein 2 (Homo sapiens), Q9UBB5; in the data active = inhibition above about 13%
IN multimer up = HIV-1 IN multimer formation enhancers, counter-screen for LEDGF/p75 integration inhibitor project, biochemical, TR-FRET; TR-FRET HIV-1 integrase multimerization; actives 17% (n = 2,000); activation, % at 7.7 µM; shares compounds with LEDGF integ inh; AID 1053131, 2014; in the data active = activation above about 8.9%
TRFRET interf = TR-FRET optical interference artefacts, confirmation, artefact control for LEDGF/p75-dependent integration inhibitor project, biochemical, HIV-1 IN multimerization | shares compounds with LEDGF integ inh | TR-FRET optical interference counterscreen | inhibition, % at 7.7 µM | 2,000 tested, under 10 active | AID 1053135, 2014;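 active = inhibition above the mean over all tested compounds plus 3 SD, which no compound reached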
IN-LEDGF confirm = inhibitors of HIV-1 IN-LEDGF/p75 DNA integration, confirmation, biochemical, TR-FRET; actives 36% (n = 2,000); AID 1053136, 2014; shares compounds with LEDGF integ inh; inhibition, % at 3.7 µM; TR-FRET LEDGF/p75-dependent HIV-1 integration; in the data active = inhibition above about 14%
Hits are given with their value; n = inactive; x = no result given; ! = repeats disagree. The list is not random: actives were taken first. Their share in the collection is about 3.1%.

SMILES	KLK7 zymogen act	UHRF1 binding	Rin1-Abl PPI inh	LEDGF integ inh	Neddylation inh	MBD2 inh	IN multimer up	TRFRET interf	IN-LEDGF confirm
Cc1ccc(/C=C2\SC(=S)N(C3CCS(=O)(=O)C3)C2=O)o1 (configuration not stated)	n	n	n	24	n	n	n	n	n
Cc1c(C)c2c(OCC(=O)NCc3ccccn3)cc3c(c2oc1=O)CCC(C)(C)O3	n	n	n	n	x	n	x	x	x
CCC(CC)c1nnc(NC(=O)CN2C(=O)NC3(CCCC3)C2=O)s1	n	n	n	n	n	n	x	x	x
CCCCc1ncc(CN2CCC(n3nccc3NC(=O)c3ccccc3Cl)CC2)[nH]1	n	n	n	n	n	n	x	x	x
CCOc1ccc(NC(=S)Nc2ccc3nsnc3c2)cc1	n	n	n	40	n	n	n	n	74
COC(=O)C1CN(Cc2ccccc2)CCS(=O)(=O)N1Cc1ccc(F)cc1 (configuration not stated)	n	n	x	n	x	n	x	x	x
Cc1cc(NC(=O)CCCS(=O)(=O)c2nc(-c3cccs3)cc(C(F)(F)F)n2)no1	n	n	n	19	n	n	n	n	n
CC1CCN(C(=O)COC(=O)c2ccc(Br)o2)CC1	n	n	n	22	n	n	n	n	n
O=C(/C=C/c1ccncc1)c1ccc(NC(=O)c2ccccc2F)cc1	x	x	n	x	n	x	x	x	x
COc1ccc(C(=O)Nc2ccc(Cl)cc2C(=O)N2CCCC(C)C2)cc1 (configuration not stated)	n	n	n	n	n	n	x	x	x
Cc1ccccc1CN1CCCCC(NC(=O)C2CCCCC2)C1=O (configuration not stated)	n	n	x	n	x	n	x	x	x
CSc1ccccc1-c1cnc2cccnn12	n	n	n	n	n	n	x	x	x
CC1(C)N([O-])C2=C(c3ccccc3C2=O)[N+](=O)C1(C)C	n	n	n	n	n	n	x	x	x
Cc1cc(C)nc(NS(=O)(=O)c2ccc(NC(=O)c3ccc(S(=O)(=O)N4CC(C)OC(C)C4)cc3)cc2)n1 (configuration not stated)	n	n	n	n	n	n	x	x	x
O=P(O)(O)COc1ccccc1P(=O)(c1ccccc1)c1ccccc1	n	n	n	19	n	n	n	n	n
Cc1ccc(-n2c(C)cc(-c3csc(N)n3)c2C)cc1	n	n	n	n	n	n	x	x	x
CC(=O)Nc1cc(C(F)(F)F)ccc1Oc1cccc(Br)c1	n	n	n	16	n	n	n	n	n
Cc1c(C)c2c(OCC(=O)NCC(O)c3ccccc3)cc3c(c2oc1=O)CCC(C)(C)O3 (configuration not stated)	n	n	n	n	n	n	x	x	x
O=C(NCc1n[nH]c(=S)n1-c1ccccc1)c1ccco1	n	n	n	15	n	n	n	n	n
Cc1cc(C)c(S(=O)(=O)/N=C2\C=C(NS(=O)(=O)c3ccccc3)C(=O)c3ccccc32)c(C)c1	n	n	n	n	n	n	x	x	x
Nc1ccc2c(c1)C/C(=C/c1ccco1)C2=O	n	69	n	49	n	24	19	n	25
CCOc1cc2c(C#N)c(N3CCCC3)nc(N)c2c(N)n1	n	n	n	n	n	n	x	x	x
COc1ccc(C(C)(O)c2nc(-c3ccccc3)cs2)cc1 (configuration not stated)	n	n	n	n	n	n	x	x	x
CC(C)CC(C(=O)Nc1oc(-c2ccco2)c(-c2ccco2)c1C#N)N1C(=O)c2ccccc2C1=O (configuration not stated)	n	n	n	17	n	n	n	n	n
CCCCCCCCCCCCN1CCSCCS1(=O)=O	n	n	x	22	x	n	n	n	n
SMILES	KLK7 zymogen act	UHRF1 binding	Rin1-Abl PPI inh	LEDGF integ inh	Neddylation inh	MBD2 inh	IN multimer up	TRFRET interf	IN-LEDGF confirm
CC1(C)CC(=O)C(C=Nc2cccnc2)=C(O)C1	n	n	n	n	n	n	x	x	x
CCCCOc1ccc(C(=O)N/C(=C\c2ccc([N+](=O)[O-])cc2)C(=O)OCc2ccco2)cc1	n	n	n	21	n	n	n	n	n
CCCCOc1ccc(C(=O)N/C(=C\c2cccc([N+](=O)[O-])c2)C(=O)OCCC)cc1	n	n	n	n	n	n	x	x	x
CC(C)N(Cc1c(O)ccc2c(=O)c(-c3ccc(Cl)cc3)coc12)C(C)C	n	n	n	n	x	n	x	x	x
C=CCN(CC=C)C(=S)Nc1ccc2nsnc2c1	n	n	n	58	n	n	n	n	n
CN1CCN(C(=O)c2cc3nc(-c4ccccc4)cc(C(F)(F)F)n3n2)CC1	n	n	n	n	n	n	x	x	x
CC1=NN(c2ccccc2)C(=O)C1C=Nc1ccc(N(C)C)cc1 (configuration not stated)	n	32	n	60	n	n	n	n	n
CC1(c2nnc(Cc3ccccc3)o2)CC(c2cccnc2)=NO1 (configuration not stated)	n	n	n	92	n	n	n	n	n
O=C1C[C@@H](O)[C@H](O)c2cccc(O)c21	n	n	x	18	x	n	n	n	n
COc1ccc(CNC(=O)C2CCCN(c3nccc(C)n3)C2)cc1 (configuration not stated)	n	n	n	23	n	n	n	n	n
CCCNC1=C(N(C(C)=O)c2cccc(F)c2)C(=O)c2ccccc2C1=O	n	n	n	17	n	n	n	n	14
C=CCn1c(SCCOc2ccccc2)nnc1C(C)NC(=O)c1ccccc1 (configuration not stated)	n	n	n	n	n	n	x	x	x
C=C(C)C(=O)Nc1cccc(C2=NOC3(C2)C[C@@H](C(N)=O)N(C(=O)[C@H]2CCC(=O)N2)C3)c1 (some centres not stated)	n	n	n	28	n	n	n	n	24
Cc1ccc(C)c(Nc2ccc(C(=O)NCCc3ccccc3)cn2)c1	n	n	n	37	n	n	n	n	n
Cc1ccc(N2CCN(C(=O)c3cn(CC4CCCCC4)nn3)C(C)C2)cc1 (configuration not stated)	n	n	n	n	n	n	x	x	x
COc1ccc(CNC(=O)CNC(=O)N2CC(=O)Nc3ccccc32)cc1	n	n	n	n	n	n	x	x	x
Cc1nn(-c2cc(C(F)(F)F)ccc2Cl)c2nc(C(F)(F)F)[nH]c(=O)c12	n	n	n	83	n	n	n	n	n
